# Laboratory results as given in PubChem BioAssay.
# A number with no mark means an inactive call. Active and inactive are the calls of the source.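 The calls were made as follows: active = normalized viability below 100% at a tested concentration; inactive = the rest.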
# Experiment: ovarian cancer cell viability with rucaparib, profiling panel, oncology-focused library, rucaparib conditional (AID 1508598)
# Conditions: patient-derived ovarian cancer cells, CellTiter-Glo viability, 144 h; at 1.25 µM; OCI-C5x cells; with rucaparib 10 µM; stronger effect = lower value; 100% = cells with rucaparib alone
row,Structure (SMILES),viability
1,O=c1[nH]c(=O)n([C@@H]2C[C@H](O)[C@@H](CO)O2)cc1F,117%
2,COc1cccc2c1C(=O)c1c(O)c3c(c(O)c1C2=O)C[C@@](O)(C(C)=O)C[C@H]3O[C@H]1C[C@H](N)[C@H](O)[C@H](C)O1,2.76% (active)
3,C[C@]12CC[C@H]3c4ccc(O)cc4CC[C@H]3[C@@H]1CC[C@H]2O,100%
4,CC1=C(/C=C/C(C)=C\C=C\C(C)=C/C(=O)O)C(C)(C)CCC1,103%
5,CC(C)CC(CC(=O)NO)C(=O)N[C@@H](Cc1ccc2ccccc2c1)C(=O)N[C@@H](C)C(=O)NCCN (stereo partly drawn),134%
6,COc1cccc2c1C(=O)c1c(O)c3c(c(O)c1C2=O)C[C@@](O)(C(=O)CO)C[C@H]3O[C@H]1C[C@H](N)[C@@H](O)[C@H](C)O1,15.6% (active)
7,COc1ccc(C2=N[C@H](c3ccc(Cl)cc3)[C@@H](c3ccc(Cl)cc3)N2C(=O)N2CCNC(=O)C2)c(OC(C)C)c1,114%
8,CO[C@H]1C[C@H]2CC[C@@H](C)[C@@](O)(O2)C(=O)C(=O)N2CCCC[C@H]2C(=O)O[C@H]([C@H](C)C[C@@H]2CC[C@H](OC(=O)C(C)(CO)CO)[C@H](OC)C2)CC(=O)[C@H](C)/C=C(\C)[C@@H](O)[C@@H](OC)C(=O)[C@H](C)C[C@H](C)/C=C/C=C/C=C/1C,100%
9,O=C(O)c1cc(I)ccc1NC(=O)[C@H](Cc1ccccc1)NCc1ccccc1,132%
10,Nc1ncn([C@@H]2O[C@H](CO)[C@@H](O)[C@@H]2O)c(=O)n1,110%
11,CO[C@H]1C[C@@H]2CC[C@@H](C)[C@@](O)(O2)C(=O)C(=O)N2CCCC[C@H]2C(=O)O[C@H]([C@H](C)C[C@@H]2CC[C@@H](O)[C@H](OC)C2)CC(=O)[C@H](C)/C=C(\C)[C@@H](O)[C@H](OC)C(=O)[C@H](C)C[C@H](C)/C=C/C=C/C=C/1C,105%
12,CC(=O)OCC(=O)[C@]1(O)[C@H](C)C[C@H]2[C@@H]3CCC4=CC(=O)C=C[C@]4(C)[C@]3(F)[C@H](O)C[C@@]21C,122%
13,CC[C@]1(O)C[C@@H]2CN(CCc3c([nH]c4ccccc34)[C@@](C(=O)OC)(c3cc4c(cc3OC)N(C=O)[C@H]3[C@@](O)(C(=O)OC)[C@H](OC(C)=O)[C@]5(CC)C=CCN6CC[C@@]43[C@@H]65)C2)C1,33.5% (active)
14,C[C@@]12CC[C@H]3c4ccc(O)cc4C[C@@H](CCCCCCCCCS(=O)CCCC(F)(F)C(F)(F)F)[C@H]3[C@@H]1CC[C@@H]2O (stereo partly drawn),123%
15,CC(=O)O[C@@]1(C(C)=O)CC[C@H]2[C@@H]3C[C@H](C)C4=CC(=O)CC[C@]4(C)[C@@H]3CC[C@@]21C,107%
16,CC(=O)O[C@]12CO[C@@H]1C[C@H](O)[C@]1(C)C(=O)[C@H](O)C3=C(C)[C@H](OC(=O)[C@H](O)[C@@H](NC(=O)OC(C)(C)C)c4ccccc4)C[C@](O)([C@H](OC(=O)c4ccccc4)C21)C3(C)C (stereo partly drawn),47.4% (active)
17,CCC1=CC2CN(C1)Cc1c([nH]c3ccccc13)[C@@](C(=O)OC)(c1cc3c(cc1OC)N(C)[C@H]1[C@@](O)(C(=O)OC)[C@H](OC(C)=O)[C@]4(CC)C=CCN5CC[C@@]31[C@H]54)C2 (stereo partly drawn),39.7% (active)
18,CC(=O)O[C@H]1C(=O)[C@@]2(C)C([C@H](OC(=O)c3ccccc3)[C@]3(O)C[C@H](OC(=O)[C@H](O)[C@@H](NC(=O)c4ccccc4)c4ccccc4)C(C)=C1C3(C)C)[C@]1(OC(C)=O)CO[C@@H]1C[C@H]2O (stereo partly drawn),30% (active)
